Most compounds without a hit are left out; they make up all but 10% or so of the library.
G9a inh: blocks human histone lysine methyltransferase G9a | Q96KQ7 | 350,000 compounds, 8.8% hits | Potency, µM (series often up to 102 µM), most hits filed as inhibitors | G9a H3K9 monomethylation, AlphaScreen, 2 h; also: nearly all actives have a fitted effect of over 75% in size
Target sequence (Q96KQ7 913-1193 limits assumed): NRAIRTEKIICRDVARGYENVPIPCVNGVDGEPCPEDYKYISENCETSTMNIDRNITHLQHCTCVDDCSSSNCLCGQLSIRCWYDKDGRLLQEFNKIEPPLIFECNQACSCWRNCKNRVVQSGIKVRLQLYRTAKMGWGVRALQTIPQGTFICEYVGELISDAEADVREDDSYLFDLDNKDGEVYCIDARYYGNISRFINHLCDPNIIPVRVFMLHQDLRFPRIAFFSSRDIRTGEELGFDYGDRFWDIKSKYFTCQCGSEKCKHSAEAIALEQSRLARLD
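AlphaScreen read-out: biotin-H3K9 peptide (500 nM) methylation by 20 nM enzyme with 20 uM SAM, 2 h at room temperature after 15 min compound preincubation; anti-monomethyl H3K9 antibody plus donor/acceptor beads, 10 min dark.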
GLS inhibitor: glutaminase GLS (human) inhibition | AID 624170 | Potency, µM (highest dose often 45.5 µM), usual class: inhibitors | O94925 | 410,000 compounds, 0.21% hits | GLS enzymatic activity, qHTS titration
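Enzyme dispensed in phosphate buffer (45 mM, pH 8.2, 0.02% Tween-20), compounds pinned in, then 1 mM L-glutamine solution and the glutamate oxidase–HRP–Amplex Red mix added; fluorescence read immediately and again after 30 min at room temperature.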
HP1b chromo inh: blocks HP1-beta chromodomain binding to methylated histone tails | Potency, µM (top dose mostly 114 µM), most hits filed as inhibitors | 390,000 compounds, 0.56% hits | AID 540317 | AlphaScreen HP1-beta / biotin-H3K9me3 peptide binding; also: nearly all actives have a fitted effect of over 70% in size
Target sequence (P83916 whole entry, looked up): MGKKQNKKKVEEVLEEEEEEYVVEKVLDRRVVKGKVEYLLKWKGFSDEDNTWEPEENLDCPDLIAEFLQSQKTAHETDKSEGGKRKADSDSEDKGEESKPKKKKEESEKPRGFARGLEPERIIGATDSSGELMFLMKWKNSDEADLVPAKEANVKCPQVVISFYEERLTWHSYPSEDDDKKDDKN
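AlphaScreen: HP1-beta (50 nM) preformed 30 min with biotin-H3(1-18)K9me3 peptide (50 nM) in PBS pH 7.4, 0.01% Tween-20. Compound added for 30 min at RT, then streptavidin donor/nickel chelate acceptor beads (10 ug/mL) for 30 min.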
BAZ2B block: inhibitors of human BAZ2B bromodomain | Q9UIF8 | AlphaScreen BAZ2B-H3K14Ac peptide displacement | Potency, µM (highest dose often 114 µM), actives largely listed as inhibitors | 360,000 compounds, 4.4% hits; also: nearly all actives have a fitted effect of over 60% in size
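Protein-peptide AlphaScreen: BAZ2B 50 nM, b-H3K14Ac 50 nM, 1x PBS pH 7.4 + 0.01% Tween-20. Preincubation 30 min RT; cpd 30 min RT (top 110 uM); beads 20 min RT, light-protected.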
JMJD2A Tudor inh: inhibitors of human JMJD2A Tudor domain; Potency, µM (doses to about 114 µM), usual class: inhibitors; AlphaScreen JMJD2A-Tudor / H3K4me3 peptide binding; 390,000 compounds, 4.4% hits; AID 504339; also: nearly all actives have a fitted effect of over 50% in size
Numbers stand for hits; . = inactive; ? = inconclusive; / = no result shown; ! = not active in a repeat; [ ] = dose if it differs, or a comment. Calls follow the shape of the dose curve; as a rule, active = well fitted curve in the direction sought with a large enough effect; inconclusive = small, poorly fitted or top-dose-only effect, or another doubt; inactive = no such curve, though single readings can be large; an effect the other way counts as inactive or inconclusive.

SMILES | G9a inh | GLS inhibitor | HP1b chromo inh | BAZ2B block | JMJD2A Tudor inh
CCc1ccc(-c2cc(C)no2)cc1S(=O)(=O)NCc1ccco1 | 70.8µM! | . | . | ? | .
Cn1nc(C(=O)NCc2ccc(Cl)cc2)c2c1-c1ccccc1SC2 | ? | . | . | . | .
COCCNC(=O)c1cc(S(=O)(=O)N2CCOCC2)ccc1SCc1cccc(OC)c1OC | 28.2µM | . | . | . | .
CCn1c(SCc2cccc(C(=O)O)c2)nnc1-c1ccccc1 | 56µM | . | . | . | .
C=CCc1ccccc1OCCn1ccnc1 | 8.91µM | . | ? | 50.1µM | .
O=c1c2sccc2[nH]c(=S)n1Cc1ccccc1 | 10µM | . | . | . | .
O=C(CNC(=O)/C=C/c1ccco1)N=Nc1c(O)[nH]c2ccccc12 | 35µM | ? | . | 56µM | .
O=C(CSc1nc(-c2ccc(F)cc2)nc2c1Cc1ccccc1O2)Nc1cccc(C(=O)O)c1 | 7.9µM | . | ? | 7.9µM | 10µM
O=C(/C=C/c1c(Cl)cccc1Cl)NCc1ccco1 | . | . | . | . | .
Cc1ccc(S(=O)(=O)NNC(=O)c2sc(=S)n(C)c2C)cc1 | ? | . | . | . | 3.5µM
O=C(CN1CSCC1=O)N1CCN(S(=O)(=O)c2ccc(Cl)cc2)CC1 | . | . | . | . | .
COc1ccc(CCN2C(=O)COc3ccccc3C2C(=O)NC(C)(C)C)cc1OC (centres undefined) | / | . | / | / | /
CCCCn1c(SCCN2CCCCC2)nc2c1c(=O)n(C)c(=O)n2C | / | . | / | / | /
COc1ccc(-c2nnc3ccc(SC(C(C)=O)C(C)=O)nn23)cc1OC | 2.24µM | . | . | / | 20µM
CN(C)c1ccc(NC(=O)CSc2nc(N)c(C(=O)Nc3ccc(N(C)C)cc3)s2)cc1 | ? | . | ? | 20µM | ?
Cc1[nH]c2ccccc2c1/C=N/NS(=O)(=O)c1ccccc1 | 50µM | ? | . | . | ?
CCOc1ccc(CN2CCNC(=O)C2CC(=O)N(C)C2CCCCC2)cc1 (centres undefined) | . | . | . | . | .
O=C1CN=C(Nc2ccccc2)N1Cc1cccs1 | 79µM | . | . | . | .
CCC(C(=O)NC1CCCC1)N(C(=O)Cn1nnc(-c2ccc(C)o2)n1)C(C)(C)C (centres undefined) | 32µM | . | . | . | .
COc1ccc(-c2csc(N(CCCN3CCOCC3)C(=O)CCl)n2)cc1 | 35µM | . | . | ? | ?
CN1CCc2c(sc3c2C(=O)NC(c2cccc(OC(=O)c4cccs4)c2)N3)C1 (centres undefined) | 40µM | . | . | . | ?
COCC(=O)N1CCC2(CCN(Cc3ccccc3)CC2)CC1 | .[12.7 µM] | / | / | / | /
C[C@H](CO)N1C[C@H](C)[C@@H](CN(C)Cc2ccc(Cl)c(Cl)c2)OCc2cnnn2CCCC1=O | / | . | / | / | /
CCOC(=O)[C@H](C)N1[C@H](C)[C@H](c2ccccc2)Oc2ccc(Cl)cc2S1(=O)=O | / | . | . | / | .
Cc1ccc(C(=O)N2CCc3cc(CNC(=O)c4ccccc4F)ccc32)cc1 | . | . | . | . | .
SMILES | G9a inh | GLS inhibitor | HP1b chromo inh | BAZ2B block | JMJD2A Tudor inh
Cc1ccc(C)c(NC(=O)CCN2C(=O)c3ccccc3Sc3ncccc32)c1 | . | . | . | . | .
O=C(O)Cc1sc(Nc2cccc3ccccc23)nc1-c1ccc(Cl)cc1 | 25µM | ? | . | ? | .
COc1ccc(C(C#N)CC(=O)c2ccc(OC)c(OCc3ccccc3)c2)cc1OC (centres undefined) | / | . | / | / | /
CCCN(CCC)CCCNC(=S)Nc1ccc2nc(N3CCCC3)cc(C)c2c1 | 40µM | . | . | . | ?
COc1ccc(C(=O)CSc2nnc(-c3cnccn3)n2Cc2ccco2)cc1 | ? | . | . | ? | ?
CCC(=O)N1CCc2cc(Br)cc(S(=O)(=O)N3CCN(c4cccc(Cl)c4)CC3)c21 | . | . | . | . | .
CCC(C)NC(=O)CCn1c(-c2ccc(F)cc2)cc(C(C)=O)c1C (centres undefined) | . | . | . | ? | .
Cc1cc(Cl)c2oc(C(=O)N(C)C3CCOC3)c(C)c2c1 (centres undefined) | . | ? | . | . | 14µM
Nc1c(/C=C2/C=CC(=O)C(O)=C2)c(=O)nc2sc(CC(=O)N3CCCC3)nn12 | 35µM | ? | ? | 20µM | 25µM
Cc1ccc(-c2cc(C(=O)N3CCN(S(=O)(=O)c4ccc(Br)s4)CC3)[nH]n2)c(C)c1 | . | . | . | . | .
Cc1cn([C@H]2C[C@H](O)[C@@H](/C=C/C(=O)NCc3ccc4c(c3)OCO4)O2)c(=O)[nH]c1=O | / | . | / | / | /
O=C(O)c1cc(N/N=C/c2c[nH]c3ccccc23)ccc1Cl | 45µM | 14µM | . | ? | ?
Cc1ccc(-n2c(N)c(C(=O)N3CCN(C)CC3)sc2=S)cc1 | 2µM | . | ? | . | ?
CC1=C(CC/C(C)=N/NC(N)=S)C(C)(C)CCC1 | ? | . | ? | . | .
COC(=O)c1ccc2c(c1)N(CC(=O)Nc1cccc(C(F)(F)F)c1)C(=O)c1ccccc1S2 | . | . | . | . | .
O=C(CCSCc1ccccc1Cl)NC1CCCCC1 | . | . | . | . | .
COc1cc(/C=C2/NC(=O)N(c3cccc(Cl)c3)C2=O)ccc1O | . | . | . | . | .
Cc1ccc(-n2c(=O)c3cc4c(=O)n(-c5ccc(C)c(C)c5)c(=O)c4c(C(=O)c4ccc(C(=O)O)cc4)c3c2=O)cc1C | / | . | ? | 10µM | 13µM
O=C(CC1C(=O)NCCN1Cc1cccc(C(F)(F)F)c1)NC1CCCCCC1 (centres undefined) | 40µM | . | . | . | .
Cc1ccc(CNC(=O)C2CCCN(S(=O)(=O)c3ccc4c(c3)oc(=O)n4C)C2)cc1 (centres undefined) | . | . | . | . | .
COC(=O)/C=C/C(=O)N1CCN(c2ccccc2C)CC1 | . | . | . | . | .
COc1cccc2c1cc1c(=O)n(CC(=O)N3CCN(c4cccc(C)c4)C(C)C3)nc(C)n12 (centres undefined) | . | . | . | . | .
Cc1ccc(N2CC(C(=O)NCCC3=CCCCC3)CC2=O)cc1 (centres undefined) | . | . | . | . | .
Cc1cccc(NC(=O)c2cccc(S(=O)(=O)N(C)C3CCCCC3)c2)n1 | / | . | / | / | /
Cc1ccccc1CNC(=O)Cc1ccc(NC(=O)N2CCCCc3ccccc32)cc1 | . | . | ? | . | .
CC(C)CC(c1nnnn1C1CCCCC1)N1CCN(C(=O)c2ccco2)CC1 (centres undefined) | ? | . | . | . | .
CCOc1ccc(N2CC(c3nc4ccccc4n3Cc3cccc(Cl)c3)CC2=O)cc1 (centres undefined) | ? | . | . | . | .
N#C/C(=C\c1ccc(-c2ccc([N+](=O)[O-])cc2Br)o1)C(=O)N1CCN(c2ccccc2)CC1 | 3.98µM | . | . | ? | ?

Compound activity: PubChem, National Center for Advancing Translational Sciences (NCATS)
